The record followed here is PubChem BioAssay AID1239 (SRMLSC, 2008).

Structures are written as SMILES. The campaign covered roughly 190,000 compounds. About 3,100 (1.6%) were called active. The sample holds actives, similar compounds and a random draw of the others, so the mix is not that of the screen. A number with no mark means an inactive call. Cut-off read from the data, not from the text of the source: active = fold change above about 3.3; inconclusive = no clear call, values can overlap the other calls; inactive = below that.

The experiment is described as follows: NF-kB upregulation, human neuronal cells – cell-based, HTS, primary screen (AID 1239). The conditions noted are these: NF-kB reporter expression, at 12.5 µM, stronger effect = higher value.
For the compound `COCc1nnc(NC(=O)c2ccc3c(c2)OCO3)s1`, the fold change was 2.07.
With `CC(C)(c1ccccc1)c1ccc(OCCN)cc1`, the fold change is 1.16.
Take `N#C/C(=C\c1ccc(-c2cccc([N+](=O)[O-])c2)o1)C(=O)NCCN1CCOCC1`: the fold change is 1.14.
For `O=C1CC(c2ccccc2)=NN1c1ccc([N+](=O)[O-])cc1`, the fold change is 1.27.
On to `COC(=O)c1nc2ccccc2s1`, for which the fold change was 0.91.
As for `Cc1cccc(C(=O)N2CCCN(C(=O)c3cccc(C)c3)CC2)c1`, the figure is 1.1.
For `O=C(Nc1cccn(Cc2ccccc2Cl)c1=O)NC1CCCCC1`, the fold change was 1.26.
Regarding `O=C(O)c1ccc2c(c1)C(=O)N(c1ccc(/C=C/C(=O)c3ccccc3)cc1)C2=O`, the fold change was 1.2.
For `CC(C)(C)OC(=O)N/N=C/c1cn(-c2ccccc2)nc1-c1cccnc1`, the fold change was 0.46.
The same measure for `CN1CCC(OC(=O)COc2ccc(Cl)cc2Cl)CC1`: 1.16.
As for `Cc1ccc(NC(=O)NC2CCCCC2)cc1S(=O)(=O)N1CCOCC1`, the figure is 1.06; as for `C/C(=N\Nc1nc(Nc2ccccc2)nc(N2CCOCC2)n1)c1cccs1`, 0.45.
The same measure for `O=C(Nc1ccc(NC(=O)c2cccs2)cn1)c1ccco1`: 4.48 (active).
In the case of `NC(=O)Cc1ccc2sc(-c3ccccc3)nc2c1`, the fold change was 6.92 (active).
The same measure for `N#Cc1c(NC(=O)C2CCCO2)sc2c1CCCCC2` (stereo not drawn): 1.1; for `Cc1ccc(C(=O)N/C(=C\c2cccs2)C(=O)NCCc2ccccn2)cc1C`: 1.8; for `Cc1csc(NC(=O)NC2(C(F)(F)F)Oc3ccccc3O2)n1`: 5.29 (active).
The same measure for `CCCCC(CC)CNC(=O)C(=O)C1C(=O)Nc2ccccc21` (stereo not drawn): 1.17; for `CCOC(=O)CSc1nnc(-c2ccc([N+](=O)[O-])cc2)o1`: 1.11; for `N/C(=N\OC(=O)CCc1ccccc1)c1cccnc1`: 1.31.
Take `CNc1nc(Nc2ccc(C)c(Cl)c2)nc(N)c1[N+](=O)[O-]`: the fold change is 5.21 (active).
The same measure for `NS(=O)(=O)c1ccc(NC(=O)COC(=O)c2ccc(Cl)nc2)cc1`: 0.87; for `O=C(Nc1ccc(Br)c2cccnc12)c1ccc(Cn2cc([N+](=O)[O-])cn2)o1`: 1.07; for `COCCNC(=O)/C(C#N)=C/c1nc(N(C)C)n(-c2ccc(F)cc2)c1Cl`: 1.11.
With `CCc1ccc(NC(=O)N2CCN(c3ccccc3)CC2)cc1`, the fold change was 1.34.
Turning to `CCCOc1ccc(C(=O)NCCc2ccccc2)cc1`, the fold change was 6.46 (active).
The same measure for `C/C(=N\Nc1ncc(Cl)cc1Cl)c1ccc(S(=O)(=O)NCc2ccco2)cc1`: 1.29.
The same measure for `COc1cccc(CN(C)CC(=O)Nc2ccccc2C(=O)Nc2ccccc2)c1`: 0.95.
On to `CC(=O)c1ccccc1NC(=O)CC1(CC(=O)O)CCCCC1`, for which the fold change is 1.2.
The same measure for `Cc1cc(C)c2nc(NC(=O)c3ccc4c(c3)OCO4)sc2c1`: 1.11; for `CC(=O)Cc1nsc(NC(=O)c2csc3c2CCCC3)n1`: 1.73; for `Cc1ccc(Cn2ccc(NC(=O)c3cc(C(C)C)on3)n2)cc1`: 1.16.
Regarding `O=C(CSCc1ccccc1)N1CCc2ccccc21`, the fold change was 5.86 (active).
As to `Cc1cc(C)n(CCNCc2c(C(=O)N3C[C@@H](C)O[C@@H](C)C3)nc3ccc(Cl)cn23)n1`, the fold change is 0.98.
The same measure for `c1ccc2c(NC3C4CC5CC(C4)CC3C5)nc(N3CCOCC3)nc2c1` (stereo not drawn): 0.99; for `CC(=O)c1sc(NC(=O)c2ccc(C)cc2)nc1C`: 3.36 (active).
As for `CCNc1nc(-c2cc3ccccc3o2)cs1`, the figure is 1.19; as for `Cc1nc2sc(C(=O)c3ccccc3)c(N)c2c2c1CCCC2`, 1.93.
In the case of `O=C(/C=C/c1ccc2c(c1)OCO2)NCc1ccc(F)cc1`, the fold change was 1.46.
For the compound `COc1ccc(-c2csc(Cc3nc(O)cs3)n2)cc1`, the fold change is 3.76 (active).
`CCn1c(SCc2ccc(C)cc2)nnc1-c1nn(-c2ccccc2)ccc1=O`: the fold change is 1.19.
For the compound `COc1ccc(-c2nc3cc([N+](=O)[O-])ccc3o2)cc1OC`, the fold change was 1.48.
The same measure for `CC(C)C(=O)OCC(=O)Nc1ccc2c(c1)CCC2`: 1.06.
As for `O=C(Cc1nn[nH]n1)NCCC1=CCCCC1`, the figure is 1.18; as for `O=C(Nc1cccc(-c2nnc(-c3ccccc3)o2)c1)C1CCCO1` (stereo not drawn), 0.88.
Consider `CC(=O)Nc1ccc(/C=N/NC(=O)c2cccs2)cc1`, for which the fold change was 3.48 (active).
With `O=C(Cc1ccc([N+](=O)[O-])cc1)N/N=C/c1ccco1`, the fold change is 1.05.
The same measure for `N/C(Cc1ccc([N+](=O)[O-])cc1)=N\OC(=O)C1CCCCC1`: 1.13.
As to `CCOn1c(=O)c(=O)n(O)c2ccccc21`, the fold change was 1.15.
The same measure for `COc1ccc(C2CC(c3cccs3)=NN2c2ccccc2)cc1` (stereo not drawn): 1.15; for `COc1cc([N+](=O)[O-])ccc1NC(=S)N1CCN(c2ccccn2)CC1`: 1; for `Cc1c(C(=O)Nc2ccccc2)sc2nc3n(c(=O)c12)CCCCC3`: 1.58.
On to `O=C(O)c1ccc(NC(=O)C2CCCCC2)cc1`, for which the fold change was 1.04.
As for `O=C(c1ccc2ccccc2n1)N1CCN(c2ccccc2Cl)CC1`, the fold change was 2.01.
As for `COc1ccc(-n2ncc3c(N4CCCc5ccccc54)ncnc32)cc1`, the fold change is 1.
As for `CCOC(=O)Cc1csc(NC(=O)COc2ccc3c(C)cc(=O)oc3c2)n1`, the figure is 0.61.
As for `CCCCCCOc1ccc(OC(=O)c2cccnc2)cc1`, the figure is 5.55 (active); as for `Cc1ccc(-c2nnc(-c3ccc(NC(=O)c4cccs4)cc3)o2)cc1`, 1.45.
As for `COc1ccc(NC(=O)c2ccc(C#CC(C)(C)O)cc2)cc1`, the figure is 1.35; as for `CCS(=O)(=O)Nc1ccc(C2=NN(C(C)=O)C(c3cccs3)C2)cc1` (stereo not drawn), 1.16; as for `CCC(=O)NC(=Nc1nc2ccccc2s1)NC(=O)CC`, 6.73 (active).
For `C/C(=N\N)c1c(-c2ccccc2)c2cc(Br)ccc2[nH]c1=O`, the fold change was 0.98.
As for `CNc1nccc(-c2ccc(Cl)cc2)c1C#N`, the figure is 1.47.
On to `Cc1nc(N2CCC(C)CC2)c2c(C)c(C(=O)Nc3cc(F)ccc3C)sc2n1`, for which the fold change is 0.88.
Regarding `O=C(CSc1cccc[n+]1[O-])c1ccc(Cl)cc1`, the fold change is 1.21.
The same measure for `N/C(=N\OC(=O)c1ccc([N+](=O)[O-])cc1)c1ccccn1`: 5.12 (active).
The same measure for `N/C(=N\OC(=O)c1ccc2c(c1)OCO2)c1ccc(Br)cc1`: 3.37 (active); for `CC(=O)Nc1ccc(-c2csc(NC(=O)Nc3ccccc3)n2)cc1`: 1.32.
The same measure for `CCOC(=O)c1[nH]ncc1CN1CCCC(C(=O)c2ccc(OC)cc2C)C1` (stereo not drawn): 1.04.
On to `CCc1ccc(NC(=O)Cn2nc(C)c([N+](=O)[O-])c2C)cc1`, for which the fold change was 1.28.
Regarding `CC1CN/C(=C\C(=O)c2ccc(Br)cc2)C(=O)N1` (stereo not drawn), the fold change was 4.31 (active).
Turning to `O=C(CN1CCCCC1)Nc1ccccc1Cl`, the fold change is 1.2.
On to `Cn1cc(-c2ccccc2)cc(C#N)c1=O`, for which the fold change is 1.11.
For `O=C(Nc1nc(-c2ccc(-c3ccccc3)cc2)cs1)c1cnccn1`, the fold change is 1.35.
The same measure for `CCCCCC(=O)Nc1ccc2oc(-c3ccncc3)nc2c1`: 0.96.
The same measure for `Cc1ccccc1Nc1nc(N)nc(CSc2ccccc2)n1`: 5.08 (active).
As to `CC(C)(C)NC(=O)CN(C(=O)c1ccc(Cl)nc1)c1cccc2ccccc12`, the fold change was 0.94.
As for `COc1ccc(S(=O)(=O)N2CCCCCC2)cc1C(=O)OCC(=O)Nc1cc(C)on1`, the figure is 0.91.
As for `CCCCCC(=O)Nc1ccc(-c2cn3cccnc3n2)cc1`, the fold change is 0.94.
As for `Cc1ccc(N2CCN(C3=NC(=O)/C(=C\c4cccs4)S3)CC2)cc1`, the figure is 1.27.
`Fc1ccccc1/C=C1\CCCC2=C1Nc1ncnn1C2c1ccccc1F` (stereo not drawn): the fold change was 4.05 (active).
The same measure for `NS(=O)(=O)c1cccc(NC(=O)CN2CCCc3ccccc32)c1`: 0.95; for `O=C(O)C1C2CC2CN1C(=O)c1ccc(Cl)cc1Cl` (stereo not drawn): 0.99.
Regarding `O=C1/C(=C/c2cccs2)CCc2ccccc21`, the fold change is 5.83 (active).
As for `CCOC(=O)/C(=N\Nc1ccccc1Cl)N(C)C1CCS(=O)(=O)C1` (stereo not drawn), the figure is 0.99; as for `COc1ccccc1CC(=O)Nc1ccc(F)cc1F`, 1.07; as for `Cc1csc(=Nc2ccccc2)n1CCO`, 1.05.
The same measure for `CCN1C(=O)/C(=c2\s/c(=C3\Sc4ccccc4N3C)c(=O)n2C)N(C)C1=S`: 1.16; for `Cc1cc(C)nc(N/N=C/c2c(C)oc3ccccc23)n1`: 1.11.
In the case of `C/C(=N\OCC(=O)Nc1ccc(Br)cc1)c1cccs1`, the fold change was 1.23.
For the compound `CC(O)CNCCOc1cccc(Oc2ccccc2)c1` (stereo not drawn), the fold change is 1.14.
For the compound `CCOC1CS(=O)(=O)CC1OCC` (stereo not drawn), the fold change was 5.97 (active).
On to `C=C1c2cc(CC)ccc2NC(=O)N1c1ccc(C)cc1`, for which the fold change is 1.19.
As for `c1ccc(Nc2nc(-c3ccncc3)cs2)nc1`, the figure is 7.4 (active).
In the case of `COc1cccc(NC(=S)N(Cc2ccc(C)cc2)Cc2ccccn2)c1`, the fold change is 1.01.
The same measure for `O=C(Nc1ccn(Cc2ccccc2)n1)c1cccc(F)c1`: 6.25 (active); for `CCCN(CCC)c1ccc(C(O)c2nnc(-c3ccccc3)o2)cc1` (stereo not drawn): 1.05; for `O=[N+]([O-])c1cccc(/C([O-])=C(/C(=S)Nc2ccccc2F)[n+]2ccccc2)c1`: 1.02.
The same measure for `O=C(N/N=C/c1ccc2c(c1)OCO2)C(=O)N1CCCC1`: 1.4; for `CN1CCN(Cc2nc3c(c(=O)n(C)c(=O)n3C)n2Cc2cccc3ccccc23)CC1`: 3.6 (active).
Turning to `COc1cccc2sc(NNC(=O)c3nc4ccccc4s3)nc12`, the fold change is 1.13.
The same measure for `COc1cccc(-c2nc3cc(C)ccc3o2)c1`: 6.47 (active); for `CCN(CC)CCNc1nc(-c2ccc(OC(F)F)cc2)c(C)s1`: 0.94.
